Results on 93 molecules are retold here after PubChem BioAssay AID2314 (National Center for Advancing Translational Sciences (NCATS), 2010).

Hit rate of the full screen: of about 300,000 compounds, about 37,000 (12%) were called active. What follows is part of a selection rich in actives, with near analogues and random picks from the rest. A number with no mark means an inactive call. Cut-off read from the data, not from the text of the source: active = max response mostly above about 13% (no sharp cut-off); inactive = mostly below about 14%.

The assay can be described thus: Cycloheximide Counterscreen for Small Molecule Inhibitors of Shiga Toxin. Note: read at 38.3 µM for the half of the compounds with a filed dose; 0% is about no effect. The settings on record: cell reporter, cycloheximide protein synthesis inhibition counterscreen; hits give high values.
For the molecule `O=C(N/N=C/c1ccc(O)c(O)c1)C1c2ccccc2Oc2ccccc21`, the max response was -0.597%.
The value for `Cc1ccc2nc(-c3ccncc3)cc(C(=O)Nc3ccncc3)c2c1` was 6.6%; that for `O=C(Cn1c(=O)sc2ccccc21)Nc1nc2c(s1)CCCC2` was 3.35%; that for `CN(C)c1ccnc2sc3c(=O)n(Cc4ccccc4)cnc3c12` was -5.28%.
Turning to `Cc1ccc(CNC(=O)CN2CCN(Cc3ccc(Cl)cc3)C2=O)cc1`, the max response is -4.69%.
Regarding `COc1ccc(C(=O)Oc2cc(/C=N/NS(=O)(=O)c3ccc(C)cc3)ccc2OC)cc1`, the max response is 1.6%.
In the case of `O=C(NCc1ccco1)C1(c2ccc(Cl)cc2)CCCC1` it was -3.56%; in that of `CCc1ccc(NC(=O)CN2CCC(C(=O)c3ccc(OC)cc3)CC2)cc1`, -4.07%.
The value for `COCC1CCN(C(=O)CCc2nnc(C3(c4ccc(Cl)cc4)CCC3)o2)C1` (stereo not drawn) was 44% (active); that for `COc1ccccc1CN1CCN(C(c2ccccc2)c2ccccc2)CC1` was -1.72%.
With `CCOC(=O)Cc1csc(SCC(=O)NC(C)C23CC4CC(CC(C4)C2)C3)n1` (stereo not drawn), the max response was -2.6%.
Consider `COc1ccccc1OCC(=O)O/N=C(\N)c1ccccn1`, for which the max response is 46.9% (active).
With `CC(C)CCC(C)NC(=O)c1ccc2nccnc2c1` (stereo not drawn), the max response is 53.8% (active).
In the case of `CC(C)C(=O)Nc1ccc2oc(=O)ccc2c1` it was -3.4%.
Regarding `CCn1nc(C)c(CNC(=O)C2CCC(=O)N(Cc3cccc(F)c3)C2)c1C` (stereo not drawn), the max response is -0.425%.
In the case of `O=C(Nc1ccccc1[N+](=O)[O-])C1C(c2ccccc2)=C1c1ccccc1` it was -1.97%; in that of `C[C@@H]1O[C@@H](OC[C@H]2O[C@@H](Oc3cc(O)c4c(c3)O[C@H](c3ccc(O)c(O)c3)CC4=O)[C@H](O)[C@@H](O)[C@@H]2O)[C@H](O)[C@H](O)[C@H]1O`, -3.85%.
The value for `O=C(CN1CCN(c2nc(-c3ccccc3)cs2)CC1)NCc1ccc2c(c1)OCO2` was -2.7%; that for `CCc1ccc(N2CC(O)=C(c3nc4ccccc4c(=O)[nH]3)C2=N)cc1` was 4.62%; that for `O=C(c1nnc(-c2ccc(Cl)cc2)o1)C1CCCC1` was 15.5% (active).
For `CN(C)CCN(C(=O)C1=COCCO1)c1nc2ccc(Cl)cc2s1`, the max response was 36.4% (active).
On to `O=C(COC(=O)C1CC2C=CC1C2)Nc1ccccc1` (stereo not drawn), for which the max response was 27.3% (active).
For the molecule `COc1cc(OC)cc(C(=O)NCC(=O)OCc2csc(-c3ccccc3)n2)c1`, the max response is 20.1% (active).
Take `Cc1ccn2cc(-c3nonc3C)cc2c1`: the max response is 11.7% (active).
As to `O=C1c2cccc3cccc(c23)C(=O)N1c1cccc(O)c1`, the max response was -2.33%.
On to `O=C(COc1ccc(S(=O)(=O)Nc2cccc(C(F)(F)F)c2)cc1)N1CCOCC1`, for which the max response was -0.756%.
The value for `CCC(C)[C@H](NC(=O)N1c2ccccc2NC(=O)[C@@H]1C(C)C)C(=O)N[C@@H](Cc1ccccc1)C(=O)O` (stereo partly drawn) was 1.02%; that for `Cc1cc(C)n(-c2ccc(NC(=O)C3CCCCN3C(=O)c3cccs3)cc2)n1` (stereo not drawn) was 7.2%; that for `O=C1/C(=C\c2ccccc2Cl)SC(=S)N1CCC(=O)N1CCCc2ccccc21` was -2.48%.
The value for `COc1ccc(/C(N)=N/OC(=O)Oc2ccccc2)cc1` was -4.11%.
The value for `O=Cc1c(NCCCN2CCCC2=O)c2ccccc2[nH]c1=O` was -2.01%; that for `O=C(CSc1ncnc2c1cnn2CCc1ccccc1)Nc1ccc(F)cc1` was 2.37%; that for `O=C(COc1ccc(Cl)cc1Cl)N/N=C/c1ccccn1` was 13.4%.
For the molecule `COc1cc(/C=N\Nc2nc(-c3cccs3)c(NC(C)=O)s2)ccc1O`, the max response is 17.1% (active).
On to `Cc1ccc(-n2ncc3c2CCCC3NC(=O)c2cnccn2)cc1C` (stereo not drawn), for which the max response was 9.44%.
Turning to `C/C(=N\NS(=O)(=O)c1cccc([N+](=O)[O-])c1)c1cc2ccccc2o1`, the max response is 1.29%.
For the molecule `CC(C)(c1ccccc1)c1ccc(OCCN2CCCC2)cc1`, the max response was 2.15%.
The value for `CC1CN(C(=S)Nc2ccccc2F)CC(C)O1` (stereo not drawn) was 1.94%; that for `CC1CCN(c2c(NCc3ccc(C(=O)NCc4ccccc4)cc3)c(=O)c2=O)CC1` was 3.3%; that for `O=C(NCc1cccs1)C1CCN(S(=O)(=O)c2ccc(Cl)cc2)CC1` was 8.38%.
`CCNS(=O)(=O)c1ccc(CCC(=O)N2CCN(c3cc(Cl)ccc3C)CC2)cc1`: the max response is -1.74%.
As for `COCCCNc1nc2ccccc2nc1NS(=O)(=O)c1ccc(F)cc1`, the max response was -1.37%.
`COc1cc2c(C(=O)N(C)c3cc(Cl)ccc3OC)cn(C)c(=O)c2cc1OC`: the max response is -3.47%.
On to `COc1ccc(C(=O)OCC(=O)NCC2CCCO2)cc1[N+](=O)[O-]` (stereo not drawn), for which the max response was 0.371%.
`COc1cc2c(cc1NC(=O)COC(=O)/C=C/c1ccccc1)oc1ccccc12`: the max response is 0.0459%.
The value for `Cc1ccc(C(=O)Cn2cc([N+](=O)[O-])nc2C)cc1` was -1.83%; that for `Cc1cccc(N2C(=O)CC(SC(N)=Nc3ccccc3)C2=O)c1` (stereo not drawn) was 6.82%.
Regarding `CC1CCN(c2ccc(C(=O)Nc3nnc(C4CC4)s3)cc2[N+](=O)[O-])CC1`, the max response is -2.98%.
The value for `CN1CCN(S(=O)(=O)c2cccc(C(=O)O)c2)CC1` was -8.28%; that for `COc1ccc(/C=C/C(=O)c2ccc(OC)cc2O)cc1` was 41.2% (active); that for `C/C(=N\NC(=O)COc1c(C)cccc1C)c1cccs1` was 6.57%.
In the case of `O=C(CSc1nnc(-c2cnccn2)n1Cc1ccco1)c1ccc(Cl)c(Cl)c1` it was 0.777%.
In the case of `COc1ccc(NC(=O)C(C)SCc2ccccc2)cc1` (stereo not drawn) it was 23%; in that of `O=C(O)c1ccc(S(=O)(=O)N2CCC(Cc3ccccc3)CC2)cc1`, -8.01%.
As to `Cc1cccnc1CC(C)NC(=O)c1cc(COc2cncc(Cl)c2)on1` (stereo not drawn), the max response was 32.7% (active).
Regarding `C=CCNc1ncnc2ccc(Br)cc12`, the max response is -5.1%.
The value for `CN(CCNC(=O)c1cc2c(-c3ccccc3F)nn(C)c2s1)C1CCCCC1` was -2.34%; that for `O=C(CN1CCN(S(=O)(=O)c2ccc(F)cc2)CC1)NC1CC1` was 1.9%.
In the case of `Nc1nnnn1/N=C/c1cc([N+](=O)[O-])ccc1O` it was 1.42%.
In the case of `O=C(O)CCc1cccnc1` it was 2.51%.
In the case of `Cc1nc2c(C(=O)NCc3cccs3)cnn2c(C)c1Cc1ccc(F)cc1`, the max response was 0.665%.
The value for `COc1ccc(CCCc2nnc(SCc3nc4ccccc4c(=O)[nH]3)n2C)cc1` was 1.63%; that for `Cc1ccc(S(=O)(=O)N(C)C)cc1NC(=O)COC(=O)C1COc2ccccc2O1` (stereo not drawn) was -1.56%; that for `CCCCN(CC(=O)NC(C)(C)C)C(=O)C(=O)Nc1ccc2c(c1)OCCO2` was 5.6%.
For the molecule `CCOC(=O)N1CCC(NC(=O)CCc2ccccc2)CC1`, the max response is 1.36%.
On to `COc1ccc(C(=O)CSc2nnc(-c3ccco3)o2)cc1`, for which the max response was 11.4%.
In the case of `Cc1cc(=O)cc(C)n1-c1ccc(Cl)c(Cl)c1`, the max response is -2.09%.
In the case of `COc1ccc(CCNC(=O)C(=O)NCC2OCCN2S(=O)(=O)c2ccc(OC)c(C)c2)cc1` (stereo not drawn) it was 0.773%.
On to `O=C(CCC(=O)Nc1ccccc1)N/N=C/c1ccccc1F`, for which the max response is 25.1% (active).
On to `Cc1ccnc(NC(=O)c2ccc(NC(=O)c3ccco3)cc2)c1`, for which the max response was 36.1% (active).
As for `O=C(c1ccc(S(=O)(=O)c2ccccc2)cc1)N1CCCCCC1`, the max response was -1.02%.
Regarding `O=C(NCCc1nnc2ccc(SCC(=O)N3CCOCC3)nn12)c1ccccc1`, the max response is -4.07%.
With `COC(=O)c1cc(NC2c3ccccc3C(=O)N2c2ccc(Cl)cn2)cc(C(=O)OC)c1` (stereo not drawn), the max response was 13.7% (active).
Take `Cc1cccn2c(=O)c(/C=C(\C#N)C(N)=O)c(N3CCCCCC3)nc12`: the max response is 12.8%.
On to `O=C(OCC1O[C@@H](OC(=O)c2cc(O)c(O)c(O)c2)[C@@H](OC(=O)c2cc(O)c(O)c(O)c2)[C@@H](OC(=O)c2cc(O)c(O)c(O)c2)[C@@H]1OC(=O)c1cc(O)c(O)c(O)c1)c1cc(O)c(O)c(O)c1` (stereo partly drawn), for which the max response was -3.49%.
The value for `COc1ccccc1CNS(=O)(=O)c1c(C)[nH]c(C)c1C(=O)N1CCCCC1` was 11%.
As for `CC1CN(CC(=O)NC(C)c2ccccc2)CC(C)O1` (stereo not drawn), the max response was -1.49%.
The value for `CCOC(=O)NN1C(=O)c2ccccc2NC1c1cccc(O)c1` (stereo not drawn) was 7.43%; that for `Cc1ccnc(NC(=O)c2ccc(Cl)c([N+](=O)[O-])c2)c1` was 28.9% (active).
For the molecule `COc1ccc(/C=C(/CC(=O)Nc2ccc(C)cc2)c2nc3ccccc3s2)cc1`, the max response was 21.2% (active).
Regarding `CC(C)c1ccc(C2C(C(=O)c3ccco3)=C(O)C(=O)N2CC2CCCO2)cc1` (stereo not drawn), the max response is 10.1%.
Consider `Cc1cccc(N(C)C(=O)c2cc(S(=O)(=O)N3CCCCC3)c[nH]2)c1`, for which the max response is -1.63%.
`CCOc1ccc(NC(=O)c2ccc(CSc3nnnn3C)cc2)cc1`: the max response is 20.2% (active).
In the case of `Cc1ccc(S(=O)(=O)c2nc(NCCCn3ccnc3)sc2Cl)cc1` it was -2.37%.
The value for `CCCCCCCCCCOC(=O)Cn1c(COc2ccc(C)cc2)[n+](C)c2ccccc21` was -4.67%.
The value for `Cc1cc(C(=O)NC2CCN(Cc3ccccc3)CC2)n[nH]1` was -5.5%.
In the case of `c1ccc(-n2nc3ccccc3n2)cc1`, the max response was 10.4%.
As to `CCOC(=O)c1ccc(NC(=O)c2nc[nH]c2C(=O)NCc2ccccc2)cc1`, the max response is -1.19%.
With `O=C(NC1CCCC1)C(c1ccc(Cl)cc1)N(C(=O)c1csnn1)C1CC1` (stereo not drawn), the max response is -3.62%.
In the case of `C=CCN(CC=C)C(=O)COC(=O)c1n[nH]c2ccccc12` it was -0.5%; in that of `Cc1nn2c3ccccc3nc2n(C)c1=O`, -2.2%; in that of `Cc1nnc(C)n1/N=C/c1ccc(C(C)C)cc1`, 4.86%.
`CCOC(=O)/C(=N\Nc1ccccc1[N+](=O)[O-])c1csc(Nc2ccccc2)n1`: the max response is 11.6%.
